This note sets out measurements from PubChem BioAssay (Tox21).

Records with an inconclusive call do not appear. A number with no mark means an inactive call. Calls of active or inactive are those of the source. Unless noted, calls follow the shape of the dose curve; as a rule, active = well fitted curve in the direction sought with a large enough effect in the repeat runs; inconclusive = weak or mixed curves; inactive = no such curve, though single readings can be large; an effect the other way counts as inactive or inconclusive.

Assay [1] can be described thus: qHTS assay to identify aromatase inhibitors - cell viability counter screen (AID 743084).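 Also: cells stimulated with testosterone during compound exposure; nearly all actives have a fitted effect of over 55% in size.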
Assay [2] concerns the target Aryl hydrocarbon receptor (Homo sapiens) (UniProt P35869). Description: qHTS assay to identify small molecule that activate the aryl hydrocarbon receptor (AhR) signaling pathway (AID 743085). Also: nearly all actives have a fitted effect of over 15% in size. Also: potency is read from the fitted curve at half-maximal effect.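 As to activation: HG2L7.5c1 human HepG2 liver cells with stably integrated DRE-driven firefly reporter; series mostly up to about 70 µM.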 The gist of the method:
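HepG2 cells (HG2L7.5c1) stably carrying a firefly luciferase reporter driven by 20 dioxin responsive elements were exposed to compound for 24 h at 37C after a 5 h settling period; luminescence rise (ONE-Glo) indicated activation.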
For orientation: Quantitative high-throughput screening tests each substance at several concentrations.

The nature of assay [3]: qHTS assay to identify small molecule that activate the aryl hydrocarbon receptor (AhR) signaling pathway - cell viability counter screen (AID 743086).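 Also: HepG2 liver cells carrying the AhR DRE luciferase reporter; series mostly up to about 70 µM; nearly all actives have a fitted effect of over 45% in size.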 The gist of the method:
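HepG2-AhR-luc (HG2L7.5c1) cells, 4000/well, were preincubated 5 h at 37C, exposed to compound in qHTS format for 24 hr at 37C, then given CellTiter-Fluor for 30 min; viability was read as fluorescence in the reporter wells.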

Assay [4] deals with Peroxisome proliferator-activated receptor gamma (Homo sapiens) (UniProt P37231). Put plainly: qHTS assay to identify small molecule agonists of the peroxisome proliferator-activated receptor gamma (PPARg) signaling pathway (AID 743094; active = well fitted activation curve with a large enough effect in the signal ratio in the repeat runs, not every such curve was filed as active; the % refers to the signal ratio). The gist of the method: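 Agonist activity was taken from a beta-lactamase reporter (FRET substrate, 1 h at room temperature) in HEK293H cells carrying a PPARg UAS-bla construct. Compounds in DMSO were incubated 17 h at 37C after a 5 h cell pre-incubation.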
Sequence of Peroxisome proliferator-activated receptor gamma (Homo sapiens) (P37231 whole entry, looked up): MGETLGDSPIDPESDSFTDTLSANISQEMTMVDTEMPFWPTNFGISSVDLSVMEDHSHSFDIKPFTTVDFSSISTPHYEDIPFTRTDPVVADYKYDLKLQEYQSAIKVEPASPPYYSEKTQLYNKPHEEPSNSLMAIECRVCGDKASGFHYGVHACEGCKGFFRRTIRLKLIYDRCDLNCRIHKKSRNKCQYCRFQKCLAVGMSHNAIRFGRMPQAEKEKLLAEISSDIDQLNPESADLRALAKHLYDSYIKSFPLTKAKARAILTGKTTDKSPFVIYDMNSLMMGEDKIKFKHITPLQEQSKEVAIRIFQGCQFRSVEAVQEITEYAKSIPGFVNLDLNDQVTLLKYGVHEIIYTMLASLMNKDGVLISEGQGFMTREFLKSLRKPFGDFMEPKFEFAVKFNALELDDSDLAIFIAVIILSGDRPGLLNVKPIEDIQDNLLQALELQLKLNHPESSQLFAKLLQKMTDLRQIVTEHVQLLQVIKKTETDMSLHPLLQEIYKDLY

Assay [5] can be described thus: qHTS assay to identify small molecule phospholipidosis (PLD) inducers (AID 1259344; active = well fitted curve in the direction sought with a large enough effect; an effect the other way counts as inactive or inconclusive). In a few lines: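 After 4 h attachment on collagen I, HepG2 cells were dosed with compound alongside LipidTOX Red, kept 24 h at 37 C, fixed, and imaged for lamellar phospholipid pits.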
For assay [6], the target named is Nuclear receptor subfamily 1 group I member 2 (Rattus norvegicus) (UniProt Q9R1A7). Put plainly: Rat pregnane X receptor (rPXR) activation by small molecules, qHTS assay (AID 1346983). Also: nearly all actives have a fitted effect of over 20% in size. To be noted: rPXR luciferase reporter cells, One-Glo luminescence, 24 h; max activation: active compounds read high. The gist of the method:
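Cell-based rPXR luciferase reporter assay, 2,000 cells per well, rested 5hr at 37 C before compound addition in DMSO, then 24 hr at 37 C. One-Glo reagent was added and luminescence read after 30 min at room temperature.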

Assay [7] deals with Nuclear receptor subfamily 1 group I member 2 (Homo sapiens) (UniProt O75469). Description: CYP3A4 induction through human pregnane X receptor (PXR) by small molecules, qHTS assay (AID 1346984). Also: nearly all actives have a fitted effect of over 40% in size. Also: potency is read from the fitted curve at half-maximal effect. The gist of the method: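 Read-out is luminescence after One-Glo addition, following a 3 hr, 37C incubation with Luciferin-IPA CYP3A4 substrate (3uM final). Before that, compounds were on DPX-2 cells (HepG2 co-transfected with PXR element plus CYP3A4-promoter luciferase) for 24 hr at 37C.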

The target is the same in assay [8]. Description: Human pregnane X receptor (PXR) activation by small molecules, qHTS assay (AID 1346985). Also: nearly all actives have a fitted effect of over 40% in size. Also: potency is read from the fitted curve at half-maximal effect. The gist of the method: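 DPX-2 cells (HepG2 co-transfected with a PXR response element and a CYP3A4-promoter luciferase construct) were seeded at 2,000 per well, rested 5 hr at 37C, then exposed to DMSO-dissolved compounds for 24 hr. Activation was read as luciferase luminescence.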
% is scaled to controls: 0 for no effect and ±100 for the full control effect.

Sequence of Nuclear receptor subfamily 1 group I member 2 (Rattus norvegicus) (Q9R1A7 whole entry, looked up): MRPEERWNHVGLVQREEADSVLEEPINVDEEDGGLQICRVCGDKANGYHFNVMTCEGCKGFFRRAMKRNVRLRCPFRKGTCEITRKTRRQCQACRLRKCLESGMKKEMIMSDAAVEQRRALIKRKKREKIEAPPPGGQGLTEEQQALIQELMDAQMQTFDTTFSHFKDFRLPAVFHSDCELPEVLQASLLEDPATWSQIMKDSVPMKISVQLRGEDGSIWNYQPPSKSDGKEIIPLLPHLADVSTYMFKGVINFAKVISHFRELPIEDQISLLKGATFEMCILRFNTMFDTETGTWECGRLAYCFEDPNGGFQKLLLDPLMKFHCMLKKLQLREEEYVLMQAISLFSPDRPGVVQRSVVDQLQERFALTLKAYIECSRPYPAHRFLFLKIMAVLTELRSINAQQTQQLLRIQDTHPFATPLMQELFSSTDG
Sequence of Aryl hydrocarbon receptor (Homo sapiens) (P35869 whole entry, looked up): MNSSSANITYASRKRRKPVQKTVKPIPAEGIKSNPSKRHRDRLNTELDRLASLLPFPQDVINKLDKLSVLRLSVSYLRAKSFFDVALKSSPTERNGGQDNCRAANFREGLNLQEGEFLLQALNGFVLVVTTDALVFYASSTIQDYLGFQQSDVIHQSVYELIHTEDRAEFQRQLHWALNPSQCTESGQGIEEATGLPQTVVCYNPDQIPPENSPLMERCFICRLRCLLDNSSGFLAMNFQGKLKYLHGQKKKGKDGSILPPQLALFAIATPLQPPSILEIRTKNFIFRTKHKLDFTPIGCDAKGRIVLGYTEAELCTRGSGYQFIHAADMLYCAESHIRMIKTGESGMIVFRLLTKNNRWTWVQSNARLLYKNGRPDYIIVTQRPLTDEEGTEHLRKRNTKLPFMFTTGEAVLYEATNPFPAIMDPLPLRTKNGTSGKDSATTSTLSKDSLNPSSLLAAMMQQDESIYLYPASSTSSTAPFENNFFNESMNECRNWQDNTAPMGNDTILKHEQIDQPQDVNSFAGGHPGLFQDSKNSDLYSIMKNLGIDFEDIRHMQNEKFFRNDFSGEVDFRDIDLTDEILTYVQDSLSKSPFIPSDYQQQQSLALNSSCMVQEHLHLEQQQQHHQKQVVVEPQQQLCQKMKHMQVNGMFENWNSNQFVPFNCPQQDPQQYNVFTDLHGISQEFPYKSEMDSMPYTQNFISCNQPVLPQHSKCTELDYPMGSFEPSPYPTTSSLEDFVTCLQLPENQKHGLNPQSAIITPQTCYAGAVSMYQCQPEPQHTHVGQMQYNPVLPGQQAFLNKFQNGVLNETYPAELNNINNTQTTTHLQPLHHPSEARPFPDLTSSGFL

For the molecule `Cc1ncc(COP(=O)(O)O)c(CN)c1O`, the Potency result in assay [1], in assay [2], in assay [3], in assay [4], in assay [7] and in assay [8] was “inactive” in each case. Besides, the PLD induction in assay [5] is -1.52% [at 7.66 µM]. Moreover, in assay [6], the max activation is 0.341%.

For `CN1c2c(nc(N)[nH]c2=O)NCC1CNc1ccc(C(=O)NC(CCC(=O)O)C(=O)O)cc1` (centres undefined), the Potency entry in assay [1], in assay [2], in assay [3], in assay [4], in assay [5] and in assay [7] was “inactive” throughout. Moreover, the Potency entry in assay [8] is “inactive”. Further, in assay [6], the max activation was -0.71%.

Turning to `COc1cc(/C=C/C(=O)N2CCN(CC(=O)N3CCCC3)CC2)cc(OC)c1OC`, the Potency entry in assay [1], in assay [2], in assay [3], in assay [4], in assay [5] and in assay [7] was “inactive” throughout. In addition, the Potency result in assay [8] was “inactive”. The max activation in assay [6] was 0.536%.

Consider `CC(C)(C)c1ccc(CN2CCN(C(c3ccccc3)c3ccc(Cl)cc3)CC2)cc1` (centres undefined), for which the Potency result in assay [1], in assay [2], in assay [3], in assay [4], in assay [5] and in assay [7] was “inactive” each time. In addition, the Potency entry in assay [8] is “inactive”. Also, the max activation in assay [6] was 10.7%.

For `CCCCCCCCCCCCCCCCCCCCCCO`, the Potency result in assay [1], in assay [2], in assay [3], in assay [4], in assay [5] and in assay [7] was “inactive” each time. For the same molecule, the Potency result in assay [8] was “inactive”. Further, the max activation in assay [6] was -1.89%.

`COC(=O)[C@@H](N)CS`: the Potency entry in assay [1], in assay [2], in assay [3], in assay [4], in assay [5] and in assay [7] was “inactive” throughout. For the same molecule, in assay [8], the Potency result was “inactive”. In assay [6], the max activation is 0.531%.

`CC(C)CCCC(C)NC(C)C` (centres undefined): the Potency result in assay [1], in assay [2], in assay [3], in assay [4], in assay [5] and in assay [7] was “inactive” each time. The Potency result in assay [8] was “inactive”. In assay [6], the max activation was -0.288%.

On to `COC(=O)CCC[N+](C)(C)C`, for which the Potency entry in assay [1], in assay [2], in assay [3], in assay [4], in assay [5] and in assay [7] was “inactive” throughout. Moreover, the Potency result in assay [8] is “inactive”. Also, the max activation in assay [6] is -0.156%.

In the case of `CC(C)C[C@H](NC(=O)[C@@H](Cc1c[nH]c2ccccc12)NC(=O)[C@H](Cc1ccc(O)cc1)NC(=O)[C@H](CO)NC(=O)[C@H](Cc1c[nH]c2ccccc12)NC(=O)[C@H](Cc1cnc[nH]1)NC(=O)[C@@H]1CCC(=O)N1)C(=O)N[C@@H](CCCN=C(N)N)C(=O)N1CCC[C@@H]1C(=O)NCC(N)=O`, the Potency result in assay [1], in assay [2], in assay [3], in assay [4], in assay [5] and in assay [7] was “inactive” throughout. Further, the Potency result in assay [8] was “inactive”. For the same molecule, in assay [6], the max activation is -2.6%.

With `[O]=[Bi][O]C(=O)[O][Bi]=[O]`, the Potency result in assay [1], in assay [2], in assay [3], in assay [4], in assay [5] and in assay [7] was “inactive” in each case. Further, the Potency result in assay [8] was “inactive”. Moreover, the max activation in assay [6] is -3.15%.

Take `CC(C)Cc1ccc([C@@H](C)C(=O)NS(C)(=O)=O)cc1`: the Potency entry in assay [1], in assay [2], in assay [3], in assay [4], in assay [5] and in assay [7] was “inactive” throughout. In assay [8], the Potency result is “inactive”. Also, the max activation in assay [6] was -2.09%.

Turning to `CC1=C(/C=C/C(C)=C/C=C/C(C)=C/C=C/C=C(C)/C=C/C=C(C)/C=C/C2=C(C)C(=O)CCC2(C)C)C(C)(C)CCC1=O`, the Potency result in assay [1], in assay [2], in assay [3], in assay [4], in assay [5] and in assay [7] was “inactive” throughout. In addition, the Potency entry in assay [8] was “inactive”. Further, the max activation in assay [6] was -3.2%.

In the case of `O=S(=O)(O)CCCS(=O)(=O)O`, the Potency result in assay [1], in assay [2], in assay [3], in assay [4], in assay [5] and in assay [7] was “inactive” each time. In addition, the Potency result in assay [8] was “inactive”. Besides, the max activation in assay [6] is -2.5%.

`CO/N=C(\C(=O)N[C@@H]1C(=O)N2C(C(=O)O)=C(CSC(=O)c3ccco3)CS[C@H]12)c1csc(N)n1`: the Potency entry in assay [1], in assay [2], in assay [3], in assay [4], in assay [5] and in assay [7] was “inactive” throughout. The Potency entry in assay [8] was “inactive”. The max activation in assay [6] is -5.54%.

Take `CC1(C)S[C@@H]2[C@H](NC(=O)C(N)c3ccccc3)C(=O)N2[C@H]1C(=O)OC1OC(=O)c2ccccc21` (some centres undefined): the Potency result in assay [1], in assay [2], in assay [3], in assay [4], in assay [5] and in assay [7] was “inactive” in each case. Further, the Potency result in assay [8] is “inactive”. In addition, the max activation in assay [6] was -3.71%.

For the molecule `COc1ccccc1N1CCN(CCCC(=O)c2ccc(F)cc2)CC1`, the Potency entry in assay [1], in assay [3], in assay [4] and in assay [5] was “inactive” each time. In addition, the Potency in assay [2] is 10.6 µM (active); in assay [7], 6.31 µM (active); in assay [8], 7.94 µM (active). In assay [6], the max activation was 8.11%.

As to `CC(C)(CO)[C@@H](O)C(=O)NCCCC(=O)O`, the Potency result in assay [1], in assay [2], in assay [3], in assay [4], in assay [5] and in assay [7] was “inactive” in each case. Also, the Potency entry in assay [8] is “inactive”. In addition, the max activation in assay [6] was -8.61%.

In the case of `CC(=O)Oc1c(C)cc(OCC(O)CNC(C)C)c(C)c1C` (centres undefined), the Potency entry in assay [1], in assay [2], in assay [3], in assay [4], in assay [5] and in assay [7] was “inactive” each time. For the same molecule, the Potency entry in assay [8] was “inactive”. Besides, the max activation in assay [6] was -4.59%.
